# The list is not random: actives were taken first. Their share in the collection is about 2.7%.
# rCAG RNA binder – r(CAG) repeat RNA binding. AID 651821. TO-PRO-1 dye displacement fluorescence. 1.3% of 370,000 active. inhibition, % at 3 µM;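 active means inhibition above the plate cutoff, the mean of all test compounds on that plate plus 3 SD, cut at about 35% in these data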;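 further: 0% = DMSO alone and 100% = 100 µM mitoxantrone as full dye displacement; higher means more dye released from RNA so lower well fluorescence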
# MsrA act – activators of bovine methionine sulfoxide reductase A | purified bovine MsrA, absorbance read-out | AID 602163 | 0.3% of 360,000 active | activation, % at 10.6 µM; in the data active means activation above about 7.5%;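 further: 0% = vehicle and 100% = reference activator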
# MsrA inhibitor – bovine MsrA inhibition; AID 651718; purified bovine MsrA, absorbance read-out; inhibition, % at 15.5 µM; 0.75% of 360,000 active; in the data active means inhibition above about 4.5%;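 further: 0% = vehicle wells with enzyme and 100% = reference inhibitor wells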
# NadD inh – blocks S. aureus nicotinate mononucleotide adenylyltransferase; purified NadD enzyme, colorimetric absorbance read-out; inhibition, % at 20 µM; 0.78% of 360,000 active; AID 602399; in the data active means inhibition above about 26%
# rCAG bind conf – r(CAG) RNA repeat binding, confirmation; shares compounds with rCAG RNA binder; TO-PRO-1 dye displacement fluorescence; inhibition, % at 3 µM; 70% of 4,300 active; AID 652065;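 active means inhibition above a per-plate cutoff, the mean inhibition of sample wells plus 3 SD, cut at about 35% in these data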;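 further: loss of TO-PRO-1 fluorescence as compound displaces dye from 1x1 AA loop RNA; 0% = DMSO only wells and 100% = 100 µM mitoxantrone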
# DNA CAG counter – disrupts DNA CAG TO-PRO-1 complex, flagging rCAG hits. shares compounds with rCAG RNA binder. d(CAG) DNA oligo TO-PRO-1 dye displacement, fluorescence. inhibition, % at 3 µM. 94% of 4,300 active. AID 652068;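 active means inhibition above its plate's cutoff, the mean test-well inhibition plus 3 SD, cut at about 4.8% in these data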;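 further: 0% = DNA dye mix with DMSO and 100% = 100 µM mitoxantrone; hits displace the dye from DNA and so lower well fluorescence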
# * = called active by the depositor; . = not tested or not shown.
SMILES,rCAG RNA binder,MsrA act,MsrA inhibitor,NadD inh,rCAG bind conf,DNA CAG counter
CC(C)C[C@H]1CNC(=S)N1CC1CCCN1C[C@H](Cc1ccc(O)cc1)N1C[C@H](Cc2ccccc2)N(CC2CCCCCC2)C1=S (stereo partly specified),11,-2,-1,22,.,.
FC(F)(F)c1cc(Cl)c2nc(-c3ccc(Cl)cc3)c(Cc3ccsc3)n2c1,51*,-10,1,24,16,6.1*
C#CCn1c(S(=O)(=O)Cc2ccc(F)cc2)nc(-c2ccccc2)c1-c1ccccc1,1,-7,0,-13,.,.
NS(=O)(=O)c1ccc(-c2ccc(/C=C3\C(=O)Nc4cc(Cl)ccc43)o2)cc1,46*,-3,3,20,26,21*
CN(C)C(=O)CCc1ccc2c3c([nH]c2c1)[C@]1(C)[C@@H](C(=O)N2CCCCC2)C[C@H](CC(=O)NCC24CC5CC(CC(C5)C2)C4)C(=O)N1CC3,7,-1,1,2,.,.
CC1(C(=O)NS(=O)(=O)c2ccccc2)CCN1C(=O)c1ccccc1CCc1ccccc1 (stereo unspecified),40*,-5,0,-5,33,6.5*
O=C(Nc1ccc(F)cc1)Nc1nnc(Cc2ccccc2F)s1,45*,-2,3,6,18,16*
O=C1N(CN2CCN(Cc3ccccc3)CC2)c2ccccc2C12OCCCO2,-2,1,0,1,.,.
O=C(O)[C@@H]1CCCN1C(=O)c1ccccc1N1C(=O)[C@@H]2Cc3c([nH]c4ccccc34)C(c3cccc(Cl)c3)N2C1=O (stereo partly specified),35*,-2,1,13,49*,13*
O=Nc1c(-c2c(O)[nH]c3cc(Br)ccc23)[nH]c2ccccc12,59*,-2,1,19,54*,36*
Cc1ccc(C(=O)Nc2cccc(C(F)(F)F)c2)cc1NC(=O)c1c[nH]c2cc(C(F)(F)F)ccc2c1=O,0,-2,-2,18,.,.
O=C(N/N=C/c1cc([N+](=O)[O-])cc([N+](=O)[O-])c1O)/C(=C\c1cccs1)NC(=O)c1ccccc1,68*,-10,3,39*,84*,53*
COc1cc(OC)c(NC(=O)CNC(=O)Cn2ccc3ccccc3c2=O)cc1Cl,5,-2,0,4,.,.
CCOC(=O)C1=C(c2ccccc2)N=c2sc(=Cc3cc(OC)c(OC)c(OC)c3)c(=O)n2C1c1cccs1 (stereo unspecified),13,-11,2,2,.,.
Cc1ccc2[nH]c(C)c(CCNC(=O)c3c(N)no[n+]3[O-])c2c1,-2,-1,0,-5,.,.
COc1ccc2c(c1)Cc1cc(NC(=O)c3ccccc3-c3ccccc3C(=O)O)ccc1-2,63*,-6,3,2,66*,28*
O=C(NCc1cc(Cl)cc(Cl)c1)c1ccc2nc(COCCO)[nH]c2c1,6,0,0,3,.,.
CCC1CCCCN1Cc1nc(Cc2ccccc2Cl)no1 (stereo unspecified),-10,-5,2,-6,.,.
Cc1ccccc1Oc1ccc2c(c1)[C@@H]1C[C@H](N(C)C(=O)Nc3cc(Cl)cc(Cl)c3)[C@H]([C@H](C)O)C(=O)N1CC2,13,-6,1,20,.,.
O=C1CC(=O)N(Cc2ccco2)C(=O)N1,35*,-4,2,11,36*,13*
CCCS(=O)(=O)c1c(S(=O)(=O)CCC)c2c3ccccc3ccn2c1C(N)=O,6,-1,2,-1,.,.
O=C(CSc1n[nH]c(=O)[nH]c1=O)Nc1ccc2c(c1)C(=O)c1ccccc1C2=O,40*,-1,0,54*,43*,17*
C/C(=N\NC(=O)c1ccc2c(c1)OCO2)c1cccnc1,-3,-2,0,-6,.,.
CCCCCCCCCCCC(=O)c1c(O)cccc1O,41*,-1,0,20,39*,23*
O=C(Nc1cc(S(=O)(=O)N2CCCCC2)ccc1O)c1ccccc1NS(=O)(=O)c1ccc(F)cc1,85*,5,0,2,87*,57*
Cc1nc(S/C(=C\c2ccc(-c3ccc(C(=O)O)c(Cl)c3)o2)C(=O)O)n[nH]1,36*,-3,2,-5,50*,16*
O=S(=O)(O)c1cccc2cccc(Nc3ccccc3)c12,47*,-7,2,4,64*,25*
Oc1ccc(C2Nc3cccc4cccc(c34)N2)c(O)c1,75*,2,3,22,64*,44*
Cc1ccc(-n2c(=S)sc3c(=O)n(-c4ccccc4C)c(SCC(=O)O)nc32)cc1C,41*,-3,1,3,68*,28*

# Source: PubChem BioAssay (several laboratories)
